# Assay results: PubChem BioAssay (NCATS)
# Records with an inconclusive call do not appear. A call without a number means that no potency is given here. Activity calls are given as the source filed them. Calls come from the whole dose curve; as a rule, active = well fitted inhibition curve with a large enough effect; inconclusive = small, poorly fitted or top-dose-only effect; inactive = flat fitted curve, though single readings scatter.
# What was measured:
# Assay in all cases: qHTS profiling for inhibitors of Plasmodium falciparum proliferation (AID 504749); note: nearly all actives have a fitted effect of over 60% in size
# Details in all cases: P. falciparum in erythrocytes, SYBR Green DNA, 72 h; series mostly up to 28.7 µM
# ATS95 = system: ATS95
# Procedure, shortened: (§1)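 Each compound contacts P. falciparum-infected red blood cells for 72 h at 37 C; lysis buffer (Tris, EDTA, saponin, Triton X, SYBR Green I) is added and fluorescence measured next morning; values normalized to controls.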
# C2A = system: C2A
# Procedure, shortened: as §1
# CP217 = system: CP217
# Procedure, shortened: as §1
# CP237 = system: CP237
# Procedure, shortened: as §1
# CP238 = system: CP238
# Procedure, shortened: as §1
# CP250 = system: CP250
# Procedure, shortened: as §1
# CP252 = system: CP252
# Procedure, shortened: as §1
# CP256 = system: CP256
# Procedure, shortened: as §1
# CP262 = system: CP262
# Procedure, shortened: as §1
# CP265 = system: CP265
# Procedure, shortened: as §1
# CP266 = system: CP266
# Procedure, shortened: as §1
# CP268 = system: CP268
# Procedure, shortened: as §1
# CP269 = system: CP269
# Procedure, shortened: as §1
# CP305 = system: CP305
# Procedure, shortened: as §1
# CP325 = system: CP325
# Procedure, shortened: as §1
# CP329 = system: CP329
# Procedure, shortened: as §1
# Dd2 = system: Dd2
# Procedure, shortened: as §1
# ECU = system: ECU
# Procedure, shortened: as §1
# HB3 = system: HB3
# Procedure, shortened: as §1
# SC27B = system: SC27B
# Procedure, shortened: as §1
# Potency is the fitted concentration of half-maximal effect.
SMILES,Potency (ATS95),Potency (C2A),Potency (CP217),Potency (CP237),Potency (CP238),Potency (CP250),Potency (CP252),Potency (CP256),Potency (CP262),Potency (CP265),Potency (CP266),Potency (CP268),Potency (CP269),Potency (CP305),Potency (CP325),Potency (CP329),Potency (Dd2),Potency (ECU),Potency (HB3),Potency (SC27B)
CC1CCC(C(C)C)C(O)C1 (stereo not given),inactive,inactive,inactive,inactive,inactive,inactive,inactive,inactive,inactive,inactive,inactive,inactive,inactive,inactive,inactive,inactive,inactive,inactive,inactive,inactive
Cc1ccc(S(=O)(=O)NC(=O)NC(C)Cc2ccccc2)cc1 (stereo not given),inactive,inactive,inactive,inactive,inactive,inactive,inactive,inactive,inactive,inactive,inactive,inactive,inactive,inactive,inactive,inactive,inactive,inactive,inactive,inactive
CC(C)C[C@@H](NC(=O)[C@@H](Cc1ccccc1)NC(=O)c1cnccn1)B(O)O,112 nM (active),112 nM (active),112 nM (active),89.1 nM (active),89.1 nM (active),126 nM (active),89.1 nM (active),141 nM (active),120 nM (active),141 nM (active),379 nM (active),135 nM (active),151 nM (active),757 nM (active),151 nM (active),120 nM (active),112 nM (active),126 nM (active),79.4 nM (active),141 nM (active)
CC(C)(C)C(=O)OCC(=O)C1CCC2C3CCC4=CC(=O)CCC4(C)C3CCC12C (stereo not given),inactive,inactive,inactive,inactive,inactive,inactive,inactive,inactive,inactive,inactive,inactive,inactive,inactive,inactive,inactive,inactive,inactive,inactive,inactive,inactive
C=C1[C@@H]2CC[C@H](C2)C1(C)C,inactive,inactive,inactive,inactive,inactive,inactive,inactive,inactive,inactive,inactive,inactive,inactive,inactive,inactive,inactive,inactive,inactive,inactive,inactive,inactive
CC1(C)C2CC[C@]1(C)[C@@H](O)C2,inactive,inactive,inactive,inactive,inactive,inactive,inactive,inactive,inactive,inactive,inactive,inactive,inactive,inactive,inactive,inactive,inactive,inactive,inactive,inactive
CO[C@H]1OC2O[C@@]3(C)CC[C@H]4[C@H](C)CC[C@@H]([C@H]1C)[C@@]24OO3 (stereo not given in full),25.1 nM (active),35.5 nM (active),31.6 nM (active),15.8 nM (active),22.4 nM (active),63.1 nM (active),31.6 nM (active),12.6 nM (active),33.8 nM (active),3.2 nM (active),67.5 nM (active),21.3 nM (active),21.3 nM (active),15.1 nM (active),15.1 nM (active),60.1 nM (active),7.1 nM (active),15.8 nM (active),7.9 nM (active),14.1 nM (active)
C/C1=C2/[N-]C(C(CC(N)=O)[C@@]2(C)CCC(=O)NCC(C)OP(=O)([O-])O[C@H]2[C@@H](O)[C@@H](n3cnc4cc(C)c(C)cc43)O[C@@H]2CO)[C@]2(C)N=C(/C(C)=C3N=C(/C=C4N=C1C(CCC(N)=O)C\4(C)C)[C@@H](CCC(N)=O)[C@]\3(C)CC(N)=O)[C@@H](CCC(N)=O)[C@]2(C)CC(N)=O.CC(=O)O.[Co] (stereo not given in full),inactive,inactive,inactive,inactive,inactive,inactive,inactive,inactive,inactive,inactive,inactive,inactive,inactive,inactive,inactive,inactive,inactive,inactive,inactive,inactive
CC(=O)NC[C@@H]1CN(c2ccc(N3CCOCC3)c(F)c2)C(=O)O1,inactive,inactive,inactive,inactive,inactive,inactive,inactive,inactive,inactive,inactive,inactive,inactive,inactive,inactive,inactive,inactive,inactive,inactive,inactive,inactive
CC(c1ncncc1F)[C@](O)(Cn1cncn1)c1ccc(F)cc1F (stereo not given in full),inactive,inactive,inactive,inactive,inactive,inactive,inactive,inactive,inactive,inactive,inactive,inactive,inactive,inactive,inactive,inactive,inactive,inactive,inactive,inactive
C=NC(C(=O)NC1C(=O)N2C1SC(C)(C)C2C(=O)O)c1ccccc1 (stereo not given),inactive,inactive,inactive,inactive,inactive,inactive,inactive,inactive,inactive,inactive,inactive,inactive,inactive,inactive,inactive,inactive,inactive,inactive,inactive,inactive
CC[C@@H]1/C=C(\C)C[C@H](C)C[C@H](OC)[C@H]2O[C@@](O)(C(=O)C(=O)N3CCCC[C@H]3C(=O)O[C@H](/C(C)=C/[C@@H]3CC[C@H](Cl)[C@H](OC)C3)[C@H](C)[C@@H](O)CC1=O)[C@H](C)C[C@@H]2OC,inactive,inactive,inactive,inactive,inactive,inactive,inactive,inactive,inactive,inactive,inactive,inactive,inactive,inactive,inactive,inactive,inactive,inactive,inactive,inactive
C=CCn1c(=O)n(C2OC(CO)C(O)C2O)c2nc(N)[nH]c(=O)c21 (stereo not given),inactive,inactive,inactive,inactive,inactive,inactive,inactive,inactive,inactive,inactive,inactive,inactive,inactive,inactive,inactive,inactive,inactive,inactive,inactive,inactive
O=c1[nH]c(=O)n(C2C[C@H](O)[C@@H](CO)O2)cc1C(F)(F)F (stereo not given in full),inactive,inactive,inactive,inactive,inactive,inactive,inactive,inactive,inactive,inactive,inactive,inactive,inactive,inactive,inactive,inactive,inactive,inactive,inactive,inactive
Cc1cnc(C(=O)O)cn1,inactive,inactive,inactive,inactive,inactive,inactive,inactive,inactive,inactive,inactive,inactive,inactive,inactive,inactive,inactive,inactive,inactive,inactive,inactive,inactive
O=c1ccn(C2OC(COP(=O)(O)OC3C(CO)OC(n4ccc(=O)[nH]c4=O)C3O)C(O)C2O)c(=O)[nH]1 (stereo not given),inactive,inactive,inactive,inactive,inactive,inactive,inactive,inactive,inactive,inactive,inactive,inactive,inactive,inactive,inactive,inactive,inactive,inactive,inactive,inactive
Cc1cn([C@H]2CC(F)[C@@H](CO)O2)c(=O)[nH]c1=O (stereo not given in full),inactive,inactive,inactive,inactive,inactive,inactive,inactive,inactive,inactive,inactive,inactive,inactive,inactive,inactive,inactive,inactive,inactive,inactive,inactive,inactive
CO/N=C(/C(=O)N[C@@H]1C(=O)N2C(C(=O)O)=C(C[n+]3ccc(N)n3CCO)CS[C@H]12)c1csc(N)n1,inactive,inactive,inactive,inactive,inactive,inactive,inactive,inactive,inactive,inactive,inactive,inactive,inactive,inactive,inactive,inactive,inactive,inactive,inactive,inactive
CCN(CC)C(=O)Nc1ccc(OC[C@H](O)CNC(C)(C)C)c(C(C)=O)c1,inactive,inactive,inactive,inactive,inactive,inactive,inactive,inactive,inactive,inactive,inactive,inactive,inactive,inactive,inactive,inactive,inactive,inactive,inactive,inactive
CCCCC/C(C=O)=C/c1ccccc1,inactive,inactive,inactive,inactive,inactive,inactive,inactive,inactive,inactive,inactive,inactive,inactive,inactive,inactive,inactive,inactive,inactive,inactive,inactive,inactive
COC(c1ccccc1)(c1ccccc1)C(Oc1nc(C)cc(C)n1)C(=O)O (stereo not given),inactive,inactive,inactive,inactive,inactive,inactive,inactive,inactive,inactive,inactive,inactive,inactive,inactive,inactive,inactive,inactive,inactive,inactive,inactive,inactive
CC(=O)OCC(=O)[C@@]1(O)CCC2C3CCC4=CC(=O)C=CC4(C)C3C(O)C[C@]21C (stereo not given in full),inactive,inactive,inactive,inactive,inactive,inactive,inactive,inactive,inactive,inactive,inactive,inactive,inactive,inactive,inactive,inactive,inactive,inactive,inactive,inactive
C=C(NCc1ccccc1)c1ccccc1O,inactive,inactive,inactive,inactive,inactive,inactive,inactive,inactive,inactive,inactive,inactive,inactive,inactive,inactive,inactive,inactive,inactive,inactive,inactive,inactive
CC(=O)NC1[C@H](O)C[C@@](O)(C(=O)O)O[C@H]1[C@H](O)[C@H](O)CO (stereo not given in full),inactive,inactive,inactive,inactive,inactive,inactive,inactive,inactive,inactive,inactive,inactive,inactive,inactive,inactive,inactive,inactive,inactive,inactive,inactive,inactive
